Source: PubChem BioAssay
Rows were chosen to be rich in hits. Some 3.8% of all compounds tested hit in one or more screens of this group.
A549 viability = kills or reduces viability of A549 cells in Nrf2 counter-screen | 390,000 compounds, 0.16% hits | AID 504648 | A549 ARE-Fluc cells, CellTiter-Fluor viability, 18-24 h | Potency, µM (titrated, usually from 46 µM), for inactives: at the highest dose activity change, negative = cytotoxicity, most hits filed as inhibitors; note: % is set by controls: 0 for no effect and ±100 for the full control effect
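A549 ARE_Fluc cells in 5% FBS OPTI-MEM were exposed to compounds in concentration-response for 18-24 h at 37 deg C. Viability was read by CellTiter-Fluor fluorescence (Ex 405/Em 525) after 30 min, before the luciferase read.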
HepG2 viability = counter-screen for TGF-b inhibitors: cytotoxicity in HepG2 cells | HepG2 CAGA-GFP viability, ATP luminescence, 18 h | Potency, µM (top dose mostly 46.1 µM), without a hit: top-dose activity change, negative = cytotoxicity, usual class: cytotoxic | 410,000 compounds, 0.76% hits | AID 588856
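HepG2 CAGA-GFP cells (1000/well, DMEM with 1% FBS) received compound, then TGF-beta at 500 pg/mL final, and were incubated 18 hours at 37 degrees C. Viability was read by CellTiter-Glo luminescence. Media-only wells were set as complete cell-killing and DMSO as no toxicity.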
TGFb SMAD3 inh = blocks TGF-b signaling | AID 588855 | 410,000 compounds, 1.2% hits | Potency, µM (titrated, usually from 46.1 µM), for the others: top-dose activity, negative = inhibition, actives largely listed as inhibitors | HepG2 CAGA-GFP TGF-b/SMAD3 reporter, GFP fluorescence, 18 h; TGF-beta stimulated, 500 pg/mL final; note: % is set by controls: 0 for no effect and ±100 for the full control effect; nearly all actives have a fitted effect of over 65% in size
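HEPG2 CAGA-GFP cells (1000/well, DMEM with 1% FBS) were pre-incubated 2 h at 37 degrees C, given compound by pin tool, then stimulated with TGF-beta at 500 pg/mL final for 18 h before per-cell GFP fluorescence imaging.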
Nrf2 inh = inhibitors of Nrf2 signaling; A549 ARE-Fluc reporter, luciferase luminescence, 18-24 h; Potency, µM (doses to about 46 µM), for the others: top-dose activity change, negative = inhibition, most hits filed as inhibitors; 360,000 compounds, 2.1% hits; note: % is set by controls: 0 for no effect and ±100 for the full control effect; nearly all actives have a fitted effect of over 60% in size
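Nrf2 function is reported as luminescence of an ARE-controlled luciferase in A549 cells. Compounds were tested at several concentrations, and a CellTiter-Fluor read on the same wells flagged cytotoxicity.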
ATXN viability = cell viability loss in ATXN counter-screen. S2 cells (HEK-293 line with an ATXN2-luciferase reporter) viability, CellTiter-Fluor protease fluorescence, 24 h. Potency, µM (doses to about 56.7 µM), usual class: cytotoxic. 400,000 compounds, 0.49% hits. AID 651635; note: nearly all actives have a fitted effect of over 40% in size
ATXN2 expr inh = inhibitors of ATXN2 expression; 360,000 compounds, 0.72% hits; Potency, µM (doses to about 57 µM), without a hit: top-dose activity change, negative = inhibition, actives largely listed as inhibitors; HEK-293 ATXN2-luciferase reporter, luminescence, 24 h; note: % is set by controls: 0 for no effect and ±100 for the full control effect; nearly all actives have a fitted effect of over 55% in size
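ATXN2-luciferase reporter cells (luciferase flanked by upstream and downstream ATXN2 gene portions) were treated 24 h at 37 °C with compounds at up to 57 uM. SteadyGlo luminescence gave expression; GF-AFC fluorescence gave viability.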
* marks the source's active call; other numbers are inactive results; i = inactive; ? = inconclusive; · = not tested or not shown; [ ] = dose if it differs, or a comment. Calls come from the whole dose curve; as a rule, active = well fitted curve in the direction sought with a large enough effect; inconclusive = small, poorly fitted or top-dose-only effect, or another doubt; inactive = no such curve, though single readings can be large; an effect the other way counts as inactive or inconclusive. Potency is the fitted concentration of half-maximal effect.

SMILES	A549 viability	HepG2 viability	TGFb SMAD3 inh	Nrf2 inh	ATXN viability	ATXN2 expr inh
O=C(C1CCC(CNc2nc(=S)[nH]c3ccccc23)CC1)N1CCN(c2ccccn2)CC1 (stereo unspecified)	?	-20%	?	16µM*	i	-25%
Cc1cc(Nc2nc(N[C@@H](C)c3ccc(F)cc3)c(C#N)cc2F)n[nH]1	·	·	·	·	·	24µM*
COc1cccc(CNc2nc3cc(-c4ccccc4)sc3c(=O)n2C)c1OC	·	10µM*	?	·	?	?
C#CCOCCOCCOCCNc1nc(N2CCN(C(=O)CCCCCCCCCCNC(=O)[C@@H](CCSC)n3cc(CCO)nn3)CC2)nc(N2CCN(C(=O)CCCCCCCCCCNC(=O)[C@H]([C@@H](C)CC)n3cc(CCCCN=C(N)N)nn3)CC2)n1	?	-76%	?	?	16µM*	?
Cc1ccc(NC(=O)CSC2=C(C#N)C(c3ccc4c(c3)OCO4)C3=C(CCCC3=O)N2)c(C)c1 (stereo unspecified)	·	-6%	-12%	12µM*	?	0%
Cc1cccc2cc(/C=N/NC(=O)c3ccncc3)c(Cl)nc12	-1%	-8%	-7%	-13%	i	-2%
O=C(COC(=O)CCN1C(=O)/C(=C\C=C\c2ccccc2)SC1=S)Nc1ccc(Br)cc1	-28%	-20%	-1%	?	?	?
c1cc(-c2cnn3cc(-c4ccc(OCCN5CCCCC5)cc4)cnc23)ccn1	·	·	·	·	·	3.9µM*
c1ccc(COc2ccccc2CNC23CC4CC(CC(C4)C2)C3)cc1	-4%	10µM*	?	?	·	16µM*
CN(Cc1ccccc1F)C(=O)c1cccc(NC(=O)CC2SC(N3CCCCC3)=NC2=O)c1 (stereo unspecified)	-11%	-15%	-16%	18µM*	i	-12%
COc1cc(/C=C2/C(=O)CNC2=O)ccc1O	-3%	9%	2%	1%	i	7%
Cc1ccc(S(=O)(=O)c2nc(-c3cccs3)oc2SC(C)C)cc1	-12%	-17%	?	1%[9.27 µM]	?	4%
Cc1noc(C)c1-c1ccc2ncnc(NCc3cccc(-c4ccccc4)c3)c2c1	-14%	·	·	7.3µM*	·	·
Cc1nnc(SCC(=O)N2CCOCC2)c2ccccc12	1%	3%	-14%	9.2µM*	i	15%
O=C(Nc1ccccc1)C1=C(c2ccccc2)S(=O)(=O)CCS1(=O)=O	-1%	2.5µM*	2.5µM*	?	8.9µM*	5.6µM*
C=CCn1c(SCC(=O)Nc2ccc(N3CCOCC3)cc2)nnc1-c1ccco1	-17%	-5%	5%	-7%	i	10%
CC(C)(C)c1ccc(C2Sc3ccccc3NC3=C2C(=O)c2ccccc23)cc1 (stereo unspecified)	?	-31%	?	18µM*	·	?
COc1cc(N2CCC(N3CCN(C)CC3)CC2)ccc1Nc1ncc(Cl)c(Nc2ccccc2S(=O)(=O)C(C)C)n1	·	·	·	·	·	19µM*
CN(C)CCNC(=O)c1ccc2nc([C@@H]3O[C@H](CO)[C@H](O)[C@H](O)[C@H]3O)[nH]c2c1	·	-6%	14%	·	i	9%
COCCn1c(SCC(=O)NCc2ccccc2)nc2ccccc21	11%	3%	0%	-8%	i	-9%
COc1ccc(NCc2nnc(SCC(=O)c3ccc(OC)cc3)o2)cc1	-7%	-35%	21%	3%	i	3%
O=[N+]([O-])c1cc(C(F)(F)F)ccc1N1CCN(S(=O)(=O)c2ccc3c(c2)CCCC3)CC1	-19%	3%	?	15µM*	?	-24%
Cc1cc(O)c(C(C)C)cc1NC(=O)Nc1ccc([N+](=O)[O-])cc1	-2%	9%	1%	?	i	1%
